For orientation: Inhibition means the drop in the measured response relative to a control, in per cent.

Measured potencies and affinities stand elsewhere.

The test system of this assay is Staphylococcus aureus. Conditions: Concentration 32 ug.mL-1;; ASSAY_TEST Inhibition of Bacterial Growth; detection method Absorption (OD600); MEDIA CAMHB; plate type 384well; NBS; CORNING #3640; time 18 hr.
For `O=S(=O)(c1cccn2cnnc12)N(Cc1cccc(F)c1)c1cccc(Cl)c1`, the Inhibition stood at 6.21%. To `COc1cccc(CN(c2cccc(C)c2)S(=O)(=O)c2ccc3nnc(C)n3c2)c1` belongs 1.31%; to `COc1ccccc1N1CCN(C(=O)CSc2nnc3c(=O)n(-c4ccccc4)ccn23)CC1`, 3.83%. Next, `Cc1nnc2c(=O)n(CC(=O)Nc3ccc(Cl)cc3)c3ccccc3n12`: 6.71%; `Cc1ccc(Oc2nccn3c(=O)n(CC(=O)NCc4cccs4)nc23)cc1`: 11.07%; `CC(C)c1nnc2c(SCC(=O)Nc3ccccc3F)nc3ccccc3n12`: 10.78%. To `COc1ccc(NC(=O)Cn2nc3ccc(-c4ccc(Cl)cc4)nn3c2=O)cc1` belongs 8.85%; to `O=c1c2nnc(-c3ccc([N+](=O)[O-])cc3)n2ccn1-c1ccc(F)c(F)c1`, -6.17%; to `CCc1ccc(N(Cc2cccc(C)c2)S(=O)(=O)c2cccn3c(C)nnc23)cc1`, -11.31%. Take `CCCCn1c(=O)c2sccc2n2c(=O)n(CC(=O)N(C)c3ccccc3)nc12`: the Inhibition was -8.63%. On to `COc1ccc(-c2cc3c4nnc(CCC(=O)NCc5ccccc5Cl)n4ccn3n2)cc1`, for which the Inhibition came out at 0.8%. To `O=C(CSc1nnc2n(CC3CCCO3)c(=O)c3sccc3n12)Nc1ccc(F)cc1Cl` (stereo not given) belongs -6.42%; to `CCC(Sc1nnc2c(=O)n(-c3cccc(OC)c3)ccn12)C(=O)Nc1cc(F)ccc1F` (stereo not given), 3.22%. For `COc1ccccc1-n1ccn2c(SCc3ccccc3Cl)nnc2c1=O`, the Inhibition amounted to 15.04%. Next, `O=C(NCc1ccccc1)c1ccc2nn(CC(=O)N3CCN(c4ccccc4)CC3)c(=O)n2c1`: 4.31%.

Source of the values: ChEMBL document CHEMBL4513146, “CO-ADD screening of Karazin Kharkiv National University (Ukraine) compounds”.
